# Compound activity as filed in PubChem BioAssay.
# Compounds with a hit are over-represented: about 19% of the library has one in this group of screens.
# TDP1 inh: blocks human tyrosyl-DNA phosphodiesterase 1. recombinant TDP1, AlphaScreen DNA substrate cleavage. Q9NUW8. actives 0.28% (n = 350,000). AID 485290. Potency, µM (series often up to 130 µM), without a hit: top-dose activity change, negative = inhibition, hits mostly inhibitors; further: potency means the concentration at half of the fitted maximal effect; nearly all actives have a fitted effect of over 40% in size
# Target sequence (Q9NUW8 whole entry, looked up): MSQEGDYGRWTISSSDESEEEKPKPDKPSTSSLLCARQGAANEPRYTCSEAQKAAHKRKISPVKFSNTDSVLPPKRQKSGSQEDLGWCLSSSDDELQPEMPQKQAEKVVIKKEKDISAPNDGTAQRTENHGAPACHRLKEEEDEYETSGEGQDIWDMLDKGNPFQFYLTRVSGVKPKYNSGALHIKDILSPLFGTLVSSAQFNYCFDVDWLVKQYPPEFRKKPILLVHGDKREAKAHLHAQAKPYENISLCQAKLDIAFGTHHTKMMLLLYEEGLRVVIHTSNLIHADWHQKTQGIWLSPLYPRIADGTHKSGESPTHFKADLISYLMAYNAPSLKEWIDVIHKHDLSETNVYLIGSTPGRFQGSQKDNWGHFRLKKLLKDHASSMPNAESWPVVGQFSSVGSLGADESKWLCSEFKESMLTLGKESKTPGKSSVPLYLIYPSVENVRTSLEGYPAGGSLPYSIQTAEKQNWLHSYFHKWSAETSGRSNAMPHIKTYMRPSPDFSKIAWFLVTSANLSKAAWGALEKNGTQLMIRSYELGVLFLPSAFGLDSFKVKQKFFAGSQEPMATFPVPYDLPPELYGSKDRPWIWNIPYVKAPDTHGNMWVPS
#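 Here, a 5' biotin and 3' phosphotyrosine-FITC DNA oligonucleotide reports Tdp1 activity: intact substrate bridges AlphaScreen beads, while cleavage leaves a 3' phosphate and drops signal. All incubations at room temperature.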
# IL-1B inflam inh: inhibitors of inflammasome signaling (IL-1 beta secretion); actives 4.7% (n = 360,000); THP-1 LPS/ATP IL-1B secretion, AlphaLISA, 16 h; stronger effect = lower value; activity change, % at 57.5 µM; in the data active means activity change below about -50%; inconclusive means mostly about -30% to -49%
#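 THP-1 cells pretreated 1 hr with compounds (up to 57.5 uM final), then stimulated with LPS (250 ng/mL final) plus ATP (1.25 mM final); secreted IL-1B measured by AlphaLISA after 16 hr, decreased signal indicating inhibition.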
# ELG1 DNA repair: ELG1-dependent DNA repair inhibition; HEK293T ELG1-luciferase reporter, luminescence, 16 h; DNA damage induced by 5-fluorouridine; Potency, µM (highest dose often 46.1 µM), inactives show at the top dose activity change, negative = inhibition, most hits filed as inhibitors; actives 2.3% (n = 330,000); further: potency means the concentration at half of the fitted maximal effect; nearly all actives have a fitted effect of over 55% in size
#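 DMSO vehicle served as the neutral condition. Each well held 2,000 cells given 5-fluorouridine plus compound; after 16 hr at 37 °C/5% CO2, ONE-Glo was added and luciferase measured 30 min later.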
# DT40 TDP1 CPT: growth inhibition of DT40 Tdp1-/-;hTDP1 cells with camptothecin (screen for TDP1 inhibitors); chicken DT40 Tdp1-/-;hTDP1 cells + 20 nM CPT, ATP luminescence, 48 h; Potency, µM (highest dose often 46.2 µM), without a hit: top-dose activity change, negative = growth inhibition, most hits filed as inhibitors; actives 12% (n = 420,000); further: potency means the concentration at half of the fitted maximal effect; nearly all actives have a fitted effect of over 55% in size
#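 Cell growth measured by CellTiter-Glo luminescence after a minimum 48 h, 37 C compound exposure with 20 nM CPT in Tdp1-knockout DT40 cells stably expressing hTDP1, seeded 400/well; qHTS titration format.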
# DT40 TDP1 no CPT: qHTS for Inhibitors of human tyrosyl-DNA phosphodiesterase 1 (TDP1): qHTS in cells in absence of CPT. actives 15% (n = 420,000). DT40 Tdp1-/- hTDP1 cells, no CPT, ATP luminescence, 48 h. Potency, µM (titrated, usually from 46.2 µM), inactives show at the highest dose activity change, negative = growth inhibition, hits mostly inhibitors; further: potency means the concentration at half of the fitted maximal effect; nearly all actives have a fitted effect of over 55% in size
#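 A cellular qHTS used chicken DT40 cells lacking endogenous Tdp1 but carrying stably transfected human TDP1. Compounds were applied without camptothecin, and cell growth kinetics were judged by ATP-dependent luminescence after ≥48 hr.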
# Giardia killer: kills Giardia lamblia. actives 0.15% (n = 340,000). Giardia lamblia trophozoite viability. activity change, % at 7.66 µM, hits read low; in the data active means activity change below about -80%; inconclusive means between about -30% and that limit;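 further: parasites exposed to compound for two days anaerobically before the ATP read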
#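 Compounds were tested on trophozoites seeded at 100 cells/well and held 48 hrs at 37 deg C anaerobically. An ATP-based luminescent kit measured the remaining live cells.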
# The depositor's hits bear a star; ? = inconclusive; / = no result shown; [ ] = dose if it differs, or a comment. Unless noted, the call rests on the fitted dose curve; in most records, active means well fitted curve in the direction sought with a large enough effect; inconclusive means small, poorly fitted or top-dose-only effect, or another doubt; inactive means no such curve, though single readings can be large; an effect the other way counts as inactive or inconclusive. On the % scale 0 is the no-effect control and ±100 the full control effect.
SMILES,TDP1 inh,IL-1B inflam inh,ELG1 DNA repair,DT40 TDP1 CPT,DT40 TDP1 no CPT,Giardia killer
Cc1ccccc1-n1ncc2c1CC(C)(C)CC2NC(=O)CCC(F)(F)F (stereo unspecified),/,6,5%,-11%,?,11
Cc1ccc(S(=O)(=O)N2C[C@H]3N(C(=O)OC(C)C)N(C(=O)OC(C)C)C[C@H](OC(=O)NC4CCCC4)[C@@]3(O)C2)cc1,/,?,/,?,21µM*,/
Cc1ccc(C)c(NS(=O)(=O)c2cc(C(=O)NCc3ccncc3)ccc2C)c1,6%[56.1 µM],0,-3%,-29%,?,15
NNC(=O)c1cc2cc3ccccc3nc2s1,6%,-3,23%,5.2µM*,?,0
FC(F)(F)c1cc(Cc2nc3ccccc3n2C(CCc2ccccc2)c2nc3ccccc3[nH]2)cc(C(F)(F)F)c1 (stereo unspecified),/,5,/,7.3µM*,7.3µM*,/
Cc1ccc(CN2C(=O)C(O)(c3c[nH]c4ccccc34)c3cc(Cl)ccc32)cc1 (stereo unspecified),6%,/,/,?,23µM*,/
Cc1ccccc1N=C1NC(=O)/C(=C/c2cccn2C)S1,10%,-1,?,16µM*,23µM*,-23
CCOc1ccc(/C=N/Nc2cc(N3CCOCC3)ncn2)c(O)c1,/,99,/,5.8µM*,5.8µM*,/
CC1CCCC(NC(=O)CSC2CCCCC2)C1C (stereo unspecified),0%,?,8%,?,?,1
C[C@@H]1CN([C@@H](C)CO)S(=O)(=O)c2ccc(Br)cc2O[C@H]1CN(C)C(=O)c1ccccc1F,/,-19,/,?,?,/
O=C(/C=C/c1cccc([N+](=O)[O-])c1)Nc1cccc(NC(=O)c2ccco2)c1,5%,-95*,21µM*,?,16µM*,14
CCOC(=O)c1c(C)[nH]c(C)c1S(=O)(=O)N1CCCC(C(=O)Nc2cc(C)ccc2C)C1 (stereo unspecified),5%,/,/,-21%,-13%,/
O=C(Nc1nccs1)c1nc[nH]c1C(=O)NCc1ccccc1,-8%,-14,13%,12%,0%,-7
COc1cccc(-c2nnc(-c3ccc(C)o3)o2)c1,-2%,-2,?,7%,-11%,-15
CC(=O)NC/C(C)=N\Nc1ccc([N+](=O)[O-])cc1,5%,-23,?,?,?,-23
Cn1ncc(C(=O)N2CCN(c3ccccc3)CC2)c1C1CCN(C(=O)OC(C)(C)C)CC1,-2%,/,/,-4%,-28%,/
CCOC(=O)C1CCCN(Cc2cn3c(-c4ccc(Br)cc4)nnc3s2)C1 (stereo unspecified),7%,/,/,5.2µM*,6.5µM*,/
NNC(=S)Nc1cccc(-c2n[nH]c(=S)o2)c1,-8%,32,-4%,-8%,-3%,-10
CC(C)c1ccc(NC(=S)NNC(=O)C2CC2)cc1,5%,0,3%,-2%,15%,-2
N#CCNC1CC(=O)N(c2ccc(F)cc2)C1=O (stereo unspecified),/,-15,6%,4.6µM*,?,4
COc1ccc(NS(=O)(=O)c2ccc(C)c(C(=O)NCc3ccccc3CN3CCCC3)c2)cc1,/,-7,/,?,?,/
CN(C)c1nc(NCc2ccccc2)nc(N/N=C/c2ccc3c(c2)OCO3)n1,3%,-14,?,?,16µM*,2
CCc1cccc(NS(=O)(=O)c2ccc3c(c2)CC(C)N3C(=O)C2CC2)c1 (stereo unspecified),5%,/,/,6.5µM*,3.7µM*,/
N#C/C(=C\C=C\c1ccccc1)C(=O)NCc1cccnc1,1%,-89*,?,26µM*,29µM*,-8
CC(C)NC(=O)c1cc(C2CCCCN2C(=O)c2ccccc2)on1 (stereo unspecified),/,30,/,-9%,-21%,/
SMILES,TDP1 inh,IL-1B inflam inh,ELG1 DNA repair,DT40 TDP1 CPT,DT40 TDP1 no CPT,Giardia killer
CCc1ccc(NC(=O)CCCc2nnc3n(CC(C)C)c(=O)c4sccc4n23)cc1,5%,/,/,21µM*,23µM*,/
CC(C(=O)N/N=C/c1ccc(N(C)C)c(Br)c1)N(c1ccccc1)S(C)(=O)=O (stereo unspecified),2%,-7,2%,?,9.2µM*,4
O=C(C(=Cc1ccc(F)cc1)C(=O)c1ccccc1)c1ccccc1,/,-112*,/,?,16µM*,/
CC1=C(C(=O)Nc2cccc(C(F)(F)F)c2)C2(CCCCCC2)OC1=O,7%,/,/,16µM*,?,/
COc1ccc(C(C(=O)NC(C)(C)C)N(C[C@H]2CC[C@@H]([C@@H]3CC[C@H](CO)O3)O2)C(=O)c2ccccc2)cc1 (stereo partly specified),0%[56.1 µM],31,?,1%,-8%,3
COc1cccc(CNC(=O)Cc2ccc(S(=O)(=O)N3CCOCC3)s2)c1,1%,-9,1%,1%,-1%,9
Cc1ccc(S(=O)(=O)N/N=C/c2c(F)cccc2Cl)cc1,3%,16,-2%,16µM*,?,16
COc1ccc(/C=C2\SC(=S)N(CC3CCCO3)C2=O)cc1 (stereo unspecified),9%,-12,?,16%,-9%,1
CC(=O)Nc1c(C)nn(-c2ccccc2)c1N1CCC(C(=O)Nc2ccc(Cl)cc2C)CC1,0%,/,/,-14%,-12%,/
Cc1csc(=O)n1CC(=O)OCC(=O)Nc1ccc(Cl)cc1F,/,-18,9%,-17%,-23%,-22
CN(c1ccc(C(=O)N/N=C/c2cccc([N+](=O)[O-])c2)cc1)S(=O)(=O)c1ccccc1,/,-10,?,8.2µM*,?,-6
O=C(O)C1C2C=CC(C2)C1C(=O)NCc1ccc(Cl)c(Cl)c1 (stereo unspecified),-8%,26,-11%,15µM*,-4%,-2
CC(/C=C(\NC(=O)c1ccccc1)C(=O)N=Nc1c(O)[nH]c2ccc(C)cc12)=C\c1ccccc1,6%,-8,?,8.2µM*,8.2µM*,-9
Cc1ccc(Cl)cc1N1CCN(C(=S)NCc2ccco2)CC1,-5%,-82*,?,-7%,18µM*,26
CCCCC(CC)COC(=O)c1ccccc1C(=O)O (stereo unspecified),6%,/,/,-2%[92.5 µM],-15%[92.5 µM],/
CCCCOc1ccc(C(C)NC(=O)c2cccc(Nc3nc4ccccc4n4nnnc34)c2)cc1 (stereo unspecified),-5%,/,/,5.2µM*,5.8µM*,/
Cc1cccc(C)c1NC(=O)Cn1c(SCC(=O)NCc2ccccc2)nc2ccccc21,6%,/,/,?,?,/
